In the supplement of paper PMC11732987, “Enantioselective OTUD7B fragment discovery through chemoproteomics screening and high-throughput optimisation” (Communications Chemistry, 2025):

What was measured:
Assay in all cases: log2 ratio of Biotin-Ahx-Ub-VS probe labelling (fragment/DMSO); higher = less target engagement (more negative = stronger competition), active = hit call of the paper (q ≤ 0.05, log2 ratio ≤ -1)
Conditions in all cases: compound concentration: 200 uM; treatment time: 3 h
OTUD6B = target: T1, OTUD6B (UniProt Q8N6M0)
T1 sequence (whole entry): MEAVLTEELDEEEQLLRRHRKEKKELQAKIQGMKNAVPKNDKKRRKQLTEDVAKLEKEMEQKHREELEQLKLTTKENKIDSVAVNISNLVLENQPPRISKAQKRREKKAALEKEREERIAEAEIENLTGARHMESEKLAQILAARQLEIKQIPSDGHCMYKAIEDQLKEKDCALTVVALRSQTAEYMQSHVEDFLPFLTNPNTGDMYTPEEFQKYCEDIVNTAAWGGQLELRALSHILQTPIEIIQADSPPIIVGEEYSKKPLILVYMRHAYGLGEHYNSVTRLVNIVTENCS
In short: (§1)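 Using Biotin-Ahx-Ub-VS at 0.5 µM final for 1 h, DUBs were labelled in HEK293T lysate (495 µg per sample) that had first been treated in triplicate with fragment at 200 µM or vehicle for 3 h. NeutrAvidin enrichment, LysC and trypsin digestion and diaPASEF LC-MS/MS followed. Spectronaut label-free quantities were global-median-normalised. Values are average log2 fragment/vehicle ratios by unpaired t-test, using proteins with ≥2 unique peptides.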

OTUD7B = target: T2, OTUD7B (UniProt Q6GQQ9)
T2 sequence (whole entry): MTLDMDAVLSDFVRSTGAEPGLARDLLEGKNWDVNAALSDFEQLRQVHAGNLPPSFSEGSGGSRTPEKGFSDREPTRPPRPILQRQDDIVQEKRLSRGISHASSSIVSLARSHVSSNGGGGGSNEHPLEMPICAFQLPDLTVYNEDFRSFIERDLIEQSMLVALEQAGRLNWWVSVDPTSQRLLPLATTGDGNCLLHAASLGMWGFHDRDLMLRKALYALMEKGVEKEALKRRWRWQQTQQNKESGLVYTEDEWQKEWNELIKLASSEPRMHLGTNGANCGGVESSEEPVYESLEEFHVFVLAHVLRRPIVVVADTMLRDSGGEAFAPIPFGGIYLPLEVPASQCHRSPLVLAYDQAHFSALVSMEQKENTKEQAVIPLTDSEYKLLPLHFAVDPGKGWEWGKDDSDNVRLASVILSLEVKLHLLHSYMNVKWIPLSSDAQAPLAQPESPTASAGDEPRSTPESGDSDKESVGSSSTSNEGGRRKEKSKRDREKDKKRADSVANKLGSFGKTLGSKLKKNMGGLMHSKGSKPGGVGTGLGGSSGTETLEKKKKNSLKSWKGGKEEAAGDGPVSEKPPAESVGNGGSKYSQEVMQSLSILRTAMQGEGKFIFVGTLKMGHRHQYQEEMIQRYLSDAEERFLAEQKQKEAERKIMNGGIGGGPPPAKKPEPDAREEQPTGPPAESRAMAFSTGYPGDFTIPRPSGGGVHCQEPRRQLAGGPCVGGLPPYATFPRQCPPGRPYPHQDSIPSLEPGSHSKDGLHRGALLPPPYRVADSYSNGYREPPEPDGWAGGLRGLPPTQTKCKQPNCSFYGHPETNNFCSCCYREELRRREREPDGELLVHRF
In short: as §1

PRPF8 = PRPF8 (UniProt Q6P2Q9)
In short: as §1

PSMD7 = target: T3, PSMD7 (UniProt P51665)
T3 sequence (whole entry): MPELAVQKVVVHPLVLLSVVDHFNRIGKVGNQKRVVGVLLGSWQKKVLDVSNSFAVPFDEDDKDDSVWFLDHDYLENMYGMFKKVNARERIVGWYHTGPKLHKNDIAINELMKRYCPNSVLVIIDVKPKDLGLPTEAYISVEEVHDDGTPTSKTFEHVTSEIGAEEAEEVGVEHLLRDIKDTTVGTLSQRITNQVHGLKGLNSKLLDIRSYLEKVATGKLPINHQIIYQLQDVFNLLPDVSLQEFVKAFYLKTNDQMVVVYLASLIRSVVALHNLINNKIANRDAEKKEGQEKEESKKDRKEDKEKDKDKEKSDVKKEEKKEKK
In short: as §1

UCHL1 = UCHL1 (UniProt P09936)
Sequence of UCHL1 (P09936 whole entry, looked up): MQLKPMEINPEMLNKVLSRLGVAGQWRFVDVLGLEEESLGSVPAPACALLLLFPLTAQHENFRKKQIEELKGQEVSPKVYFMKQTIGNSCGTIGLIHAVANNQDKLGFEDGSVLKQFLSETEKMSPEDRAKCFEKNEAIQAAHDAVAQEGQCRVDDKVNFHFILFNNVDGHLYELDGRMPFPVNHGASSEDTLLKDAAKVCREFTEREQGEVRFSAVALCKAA
In short: as §1

UCHL3 = target: T4, UCHL3 (UniProt P15374)
T4 sequence (whole entry): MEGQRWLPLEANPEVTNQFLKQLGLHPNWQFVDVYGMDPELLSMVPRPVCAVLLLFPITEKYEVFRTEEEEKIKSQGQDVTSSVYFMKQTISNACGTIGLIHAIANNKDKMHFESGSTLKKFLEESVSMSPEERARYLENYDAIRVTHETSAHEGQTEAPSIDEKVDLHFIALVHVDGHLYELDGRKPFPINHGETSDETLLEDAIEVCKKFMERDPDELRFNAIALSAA
In short: as §1

UCHL5 = target: T5, UCHL5 (UniProt Q9Y5K5)
T5 sequence (whole entry): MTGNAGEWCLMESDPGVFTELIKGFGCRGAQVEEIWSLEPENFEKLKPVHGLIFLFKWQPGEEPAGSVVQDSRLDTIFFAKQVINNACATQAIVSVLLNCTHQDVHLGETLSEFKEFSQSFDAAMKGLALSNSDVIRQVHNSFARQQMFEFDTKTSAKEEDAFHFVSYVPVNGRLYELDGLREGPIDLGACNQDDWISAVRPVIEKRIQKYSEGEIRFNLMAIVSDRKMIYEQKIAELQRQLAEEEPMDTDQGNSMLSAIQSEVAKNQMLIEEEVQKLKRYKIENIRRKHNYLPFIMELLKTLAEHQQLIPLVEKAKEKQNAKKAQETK
In short: as §1

USP10 = USP10 (UniProt Q14694)
Sequence of USP10 (Q14694 whole entry): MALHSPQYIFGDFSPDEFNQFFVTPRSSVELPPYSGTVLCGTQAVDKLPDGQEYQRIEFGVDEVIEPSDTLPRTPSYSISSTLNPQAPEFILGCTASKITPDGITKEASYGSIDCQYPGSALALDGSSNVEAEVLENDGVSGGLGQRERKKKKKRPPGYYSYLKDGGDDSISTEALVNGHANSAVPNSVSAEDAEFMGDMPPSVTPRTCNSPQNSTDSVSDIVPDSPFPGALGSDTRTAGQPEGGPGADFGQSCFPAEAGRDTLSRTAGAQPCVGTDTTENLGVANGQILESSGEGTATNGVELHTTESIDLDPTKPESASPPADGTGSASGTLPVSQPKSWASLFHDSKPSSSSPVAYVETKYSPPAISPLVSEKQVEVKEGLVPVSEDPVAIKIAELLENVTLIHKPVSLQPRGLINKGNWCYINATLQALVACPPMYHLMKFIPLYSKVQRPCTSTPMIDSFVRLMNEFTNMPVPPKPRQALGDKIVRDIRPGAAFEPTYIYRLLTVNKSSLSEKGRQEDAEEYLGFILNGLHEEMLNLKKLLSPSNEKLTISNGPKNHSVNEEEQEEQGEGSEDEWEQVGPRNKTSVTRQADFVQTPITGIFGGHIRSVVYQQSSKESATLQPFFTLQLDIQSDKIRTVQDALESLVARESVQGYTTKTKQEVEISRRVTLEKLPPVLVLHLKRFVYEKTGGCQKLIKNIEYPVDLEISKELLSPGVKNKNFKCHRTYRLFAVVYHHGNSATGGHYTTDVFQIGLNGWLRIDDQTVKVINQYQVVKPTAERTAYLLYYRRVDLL
In short: as §1

USP15 = target: T6, USP15 (UniProt Q9Y4E8)
T6 sequence (whole entry): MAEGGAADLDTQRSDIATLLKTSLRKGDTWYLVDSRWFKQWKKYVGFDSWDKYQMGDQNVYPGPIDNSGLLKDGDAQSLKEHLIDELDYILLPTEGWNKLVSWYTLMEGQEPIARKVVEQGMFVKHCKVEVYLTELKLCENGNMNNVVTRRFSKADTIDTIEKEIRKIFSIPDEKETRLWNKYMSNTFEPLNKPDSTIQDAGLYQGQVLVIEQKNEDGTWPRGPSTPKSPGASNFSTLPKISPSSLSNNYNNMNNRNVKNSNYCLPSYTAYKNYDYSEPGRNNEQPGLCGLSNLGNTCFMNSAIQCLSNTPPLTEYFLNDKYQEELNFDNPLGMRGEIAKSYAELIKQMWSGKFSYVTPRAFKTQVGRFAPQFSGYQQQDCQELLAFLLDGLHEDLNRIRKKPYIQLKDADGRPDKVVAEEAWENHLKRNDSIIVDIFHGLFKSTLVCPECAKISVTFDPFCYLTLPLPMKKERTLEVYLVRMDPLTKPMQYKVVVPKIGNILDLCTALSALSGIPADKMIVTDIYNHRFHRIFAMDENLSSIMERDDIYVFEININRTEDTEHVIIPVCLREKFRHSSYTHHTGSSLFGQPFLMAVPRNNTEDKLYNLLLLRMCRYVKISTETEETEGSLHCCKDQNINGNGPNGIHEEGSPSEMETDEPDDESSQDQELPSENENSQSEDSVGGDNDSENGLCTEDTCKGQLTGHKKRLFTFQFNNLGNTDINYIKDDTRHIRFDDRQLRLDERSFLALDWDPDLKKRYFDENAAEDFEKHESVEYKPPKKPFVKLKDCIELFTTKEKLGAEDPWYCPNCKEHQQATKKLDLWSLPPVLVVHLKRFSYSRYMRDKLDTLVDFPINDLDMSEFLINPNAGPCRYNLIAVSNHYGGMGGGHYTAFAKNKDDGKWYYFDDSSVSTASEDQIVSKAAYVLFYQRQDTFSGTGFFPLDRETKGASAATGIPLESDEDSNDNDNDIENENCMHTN
In short: as §1

USP16 = USP16 (UniProt Q9Y5T5)
Sequence of USP16 (Q9Y5T5 whole entry, looked up): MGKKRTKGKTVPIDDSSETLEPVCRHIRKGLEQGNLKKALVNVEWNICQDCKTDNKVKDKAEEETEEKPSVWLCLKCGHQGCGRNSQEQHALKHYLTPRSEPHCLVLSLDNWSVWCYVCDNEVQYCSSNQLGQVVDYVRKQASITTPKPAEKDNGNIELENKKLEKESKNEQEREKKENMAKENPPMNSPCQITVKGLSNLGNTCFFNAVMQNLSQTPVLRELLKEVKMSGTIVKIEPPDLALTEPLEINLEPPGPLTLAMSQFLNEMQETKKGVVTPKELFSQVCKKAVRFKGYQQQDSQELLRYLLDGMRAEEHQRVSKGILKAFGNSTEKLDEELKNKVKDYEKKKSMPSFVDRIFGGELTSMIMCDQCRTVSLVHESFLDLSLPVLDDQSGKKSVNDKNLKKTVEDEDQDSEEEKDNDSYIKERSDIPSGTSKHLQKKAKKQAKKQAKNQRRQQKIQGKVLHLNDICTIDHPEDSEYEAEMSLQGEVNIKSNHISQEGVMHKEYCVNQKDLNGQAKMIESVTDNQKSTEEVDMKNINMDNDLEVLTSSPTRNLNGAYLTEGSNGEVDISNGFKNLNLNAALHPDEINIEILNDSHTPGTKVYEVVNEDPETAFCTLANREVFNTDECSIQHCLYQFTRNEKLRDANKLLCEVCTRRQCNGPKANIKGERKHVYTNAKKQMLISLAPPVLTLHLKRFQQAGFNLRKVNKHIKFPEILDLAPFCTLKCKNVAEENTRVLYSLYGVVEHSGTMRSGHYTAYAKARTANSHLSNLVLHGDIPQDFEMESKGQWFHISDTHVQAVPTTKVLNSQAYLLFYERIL
In short: as §1

Measured: log2 ratio of Biotin-Ahx-Ub-VS probe labelling

Cl.O=C(CCl)N1CCC(Cc2nccs2)C1 (stereo not given)
inactive: OTUD6B -0.205 | OTUD7B -0.436 | PRPF8 -0.0505 | PSMD7 -0.315 | UCHL3 -0.0765 | UCHL5 -0.293 | USP10 0.0972 | USP15 -0.249 | USP16 0.355
active: UCHL1 -1.01
